A short description of assay [1]: ATG_E_Box_CIS: Attagene CIS-FACTORIAL HepG2 Assay for human Enhancer Box (E-box) (AID 2282936). The conditions noted are these: HepG2 E-box cis-reporter transcription, actives raise or lower the signal. An outline of the steps:
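DMSO served as negative control and baseline for bidirectional fitting. Human hepatoma HepG2 cells, transiently transfected with cis-reporter constructs, were dosed 24 h; reporter mRNA read by RT-PCR and capillary electrophoresis.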

Assay [2] in a line: ATG_M_61_CIS: Attagene CIS-FACTORIAL HepG2 Assay for M61 Transcription Factor (Internal Marker) (AID 2282937). Conditions: HepG2 Attagene CIS-FACTORIAL M61 internal marker reporter; actives raise or lower the signal. An outline of the steps: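 Endogenous transcription factor activity in HepG2 is read through transiently transfected cis-element reporter units. After 24 h dosing, RNA undergoes reverse transcription, PCR and primer extension with 6-FAM before capillary electrophoresis; DMSO-referenced bidirectional fit.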

Assay [3] in a line: ATG_EGR_CIS: Attagene CIS-FACTORIAL HepG2 Assay for human Early Growth Response 1 (EGR1) (AID 2282938). Conditions: HepG2 Attagene CIS-FACTORIAL EGR reporter mRNA; actives raise or lower the signal. The gist of the method:
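Activity is taken as induction or loss of reporter mRNA versus DMSO, fitted bidirectionally. Transcripts from cis-regulated reporter units in transiently transfected HepG2 were measured after 24 h by RT-PCR with capillary electrophoresis.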

Assay [4] can be described thus: ATG_M_19_CIS: Attagene CIS-FACTORIAL HepG2 Assay for M19 Transcription Factor (Internal Marker) (AID 2282939). Conditions: HepG2 Attagene CIS-FACTORIAL M19 internal marker reporter; actives raise or lower the signal. An outline of the steps:
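HepG2 cells transiently transfected with cis-regulated multiplexed reporter units, dosed 24 h. Reporter mRNA quantified by RT-PCR and capillary electrophoresis; internal background marker fitted bidirectionally versus DMSO.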

Assay [5] in a line: ATG_ERE_CIS: Attagene CIS-FACTORIAL HepG2 Assay for Estrogen Response Element (ERE) (AID 2282940). The conditions noted are these: HepG2 ERE cis-reporter, Attagene RNA transcript; actives raise or lower the signal. An outline of the steps:
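HepG2 cells transiently transfected with multiplexed cis-element reporter units, measuring endogenous transcription factor activity; ERE reporter mRNA quantified after 24 h exposure by RT-PCR, fluorescent labelling, HpaI digestion and capillary electrophoresis. Bidirectional change versus DMSO.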

A short description of assay [6]: ATG_Ets_CIS: Attagene CIS-FACTORIAL HepG2 Assay for human Erythroblast Transformation Specific (ETS) (AID 2282941). Conditions: HepG2 ETS cis-reporter transcription, actives raise or lower the signal. An outline of the steps: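 After transient cis-reporter transfection, HepG2 cells receive test chemical for 24 h. Reporter mRNA levels, measured by RT-PCR and capillary electrophoresis fluorescence, are analysed bidirectionally relative to the DMSO baseline.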

Assay [7] has as its target Hepatocyte nuclear factor 3-beta (Homo sapiens) (UniProt Q9Y261). Kind of assay: ATG_FoxA2_CIS: Attagene CIS-FACTORIAL HepG2 Assay for human Forkhead box A2 (FOXA2) (AID 2282942). The conditions noted are these: HepG2 cis-reporter transcription factor activity, 24 h; actives raise or lower the signal. An outline of the steps:
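Reporter transcript induction is measured by fluorescence after capillary electrophoresis of RT-PCR products from HepG2 cells exposed 24 h. Cis-regulated reporter units report endogenous factor activity; curves fitted both directions against DMSO.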

Assay [8] is described as follows: ATG_FoxO_CIS: Attagene CIS-FACTORIAL HepG2 Assay for human Forkhead box O (FoxO) (AID 2282943). The conditions noted are these: HepG2 Attagene cis-reporter, FoxO element, mRNA; actives raise or lower the signal. The gist of the method: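 HepG2, transient MRTU transfection (cis element, endogenous TFs). Dose 24 h. TriZol RNA → oligo(dT) RT → PCR → 6-FAM primer extension → HpaI cut → CE. Gain/loss vs DMSO.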

Assay [9] can be described thus: ATG_GATA_CIS: Attagene CIS-FACTORIAL HepG2 Assay for human GATA Binding Protein (AID 2282944). Conditions: HepG2 GATA cis-element reporter, Attagene multiplex mRNA; actives raise or lower the signal. An outline of the steps: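 HepG2 cells transiently transfected with multiplexed cis-element reporter units measure endogenous GATA activity; after 24 h compound exposure, reporter mRNA quantified by RT-PCR and capillary electrophoresis. Changes fitted in both directions vs DMSO.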

A short description of assay [10]: ATG_GLI_CIS: Attagene CIS-FACTORIAL HepG2 Assay for human Zinc Finger Protein GLI1 (AID 2282945). The conditions noted are these: HepG2, Attagene cis-factorial reporter mRNA, GLI element; actives raise or lower the signal. The gist of the method:
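Bidirectional curve fits relative to DMSO, using reporter mRNA levels from RT-PCR plus capillary electrophoresis. Cells were HepG2 transiently carrying cis-regulated reporter constructs, harvested 24 h after dosing.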

A short description of assay [11]: ATG_GRE_CIS: Attagene CIS-FACTORIAL HepG2 Assay for human Glucocorticoid Response Elements (GRE) (AID 2282947). The conditions noted are these: HepG2 GRE cis-reporter, Attagene multiplex mRNA; actives raise or lower the signal. The gist of the method:
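Assay uses human hepatoma HepG2 cells transfected with cis-promoter reporter units, exposed 24 h. mRNA from reporters detected by RT-PCR plus capillary electrophoresis; DMSO serves as negative control and baseline.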

Assay [12] is described as follows: ATG_ISRE_CIS: Attagene CIS-FACTORIAL HepG2 Assay for human Interferon Regulatory Factor 1 (IRF1) binding to an Interferon-Stimulated Response Element (ISRE) (AID 2282948). The conditions noted are these: HepG2 ISRE cis-reporter (Attagene), mRNA transcription readout; actives raise or lower the signal. An outline of the steps:
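Quantitation relies on labelled RT-PCR fragments separated by capillary electrophoresis. Human HepG2 cells bearing cis-promoter reporter constructs were treated 24 h; DMSO served as baseline for bidirectional fitting.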

The nature of assay [13]: ATG_M_32_CIS: Attagene CIS-FACTORIAL HepG2 Assay for M32 Transcription Factor (Internal Marker) (AID 2282949).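 Also: background control marker of the multiplexed CIS panel rather than a real target.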 Conditions: HepG2 Attagene cis-factorial M32 reporter, mRNA; actives raise or lower the signal. An outline of the steps: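 Internal background marker read-out: RT-PCR/capillary electrophoresis fluorescence of reporter transcripts from transiently transfected HepG2 cells after 24 h chemical exposure. Activity fitted bidirectionally relative to DMSO negative control.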

Assay [14] in a line: ATG_M_06_CIS: Attagene CIS-FACTORIAL HepG2 Assay for M06 Transcription Factor (Internal Marker) (AID 2282950). The conditions noted are these: HepG2 Attagene CIS-FACTORIAL M06 internal marker reporter; actives raise or lower the signal. The gist of the method:
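Internal background marker within multiplexed cis-reporter HepG2 system. Cells transiently transfected, dosed 24 h; reporter mRNA measured by RT-PCR, HpaI digestion and capillary electrophoresis. Bidirectional fit relative to DMSO.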

Assay [15] concerns the target Hypoxia-inducible factor 1-alpha (Homo sapiens) (UniProt Q16665). The experiment in a line: ATG_HIF1a_CIS: Attagene CIS-FACTORIAL HepG2 Assay for human Hypoxia Inducible Factor 1 (HIF1A) (AID 2282951). Conditions: HepG2 Attagene cis-factorial HIF1a reporter transcription; actives raise or lower the signal. The gist of the method: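 Fluorescence intensity of capillary-separated, 6-FAM-labelled reporter amplicons gives mRNA induction in HepG2 cells carrying transfected cis-promoter reporter units; cells exposed 24 h, responses fitted up or down from DMSO.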

Assay [16] concerns the target Hepatocyte nuclear factor 6 (Homo sapiens) (UniProt Q9UBC0). The experiment in a line: ATG_HNF6_CIS: Attagene CIS-FACTORIAL HepG2 Assay for human Hepatocyte Nuclear Factor 6 (HNF6) (AID 2282952). Conditions: HepG2 Attagene cis-factorial HNF6 reporter transcription; actives raise or lower the signal. The gist of the method:
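Multiplexed mRNA reporter assay in transfected HepG2; 24 h dosing; RT-PCR plus capillary electrophoresis fluorescence; DMSO-referenced bidirectional curve fitting.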

For assay [17], the target named is Heat shock factor protein 1 (Homo sapiens) (UniProt Q00613). Kind of assay: ATG_HSE_CIS: Attagene CIS-FACTORIAL HepG2 Assay for human Heat Shock Transcription Factor 1 (HSE) (AID 2282953). Conditions: HepG2 HSE cis-reporter, Attagene RNA transcription; actives raise or lower the signal. An outline of the steps: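 HepG2 cells transfected with cis-promoter reporter units sensing endogenous transcription factor activity; reporter mRNA quantified 24 h post-dose by RT-PCR and capillary electrophoresis of 6-FAM-labelled products. Bidirectional fitting against DMSO.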

Assay [18] can be described thus: ATG_MRE_CIS: Attagene CIS-FACTORIAL HepG2 Assay for human Metal Responsive Element (MRE) (AID 2282954). The conditions noted are these: HepG2 MRE cis-reporter transcription, Attagene multiplex; actives raise or lower the signal. The gist of the method:
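After a 24 h chemical exposure, transiently transfected HepG2 cells yield RNA whose reporter sequences are amplified, FAM-labelled and sized by capillary electrophoresis. Curves are fitted bidirectionally relative to DMSO.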

The nature of assay [19]: ATG_PBREM_CIS: Attagene CIS-FACTORIAL HepG2 Assay for human Phenobarbital-responsive Enhancer Module (PBREM) (AID 2282955). Conditions: HepG2 PBREM cis-reporter, Attagene multiplexed transcription; actives raise or lower the signal. The gist of the method: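 Cells were transfected with cis-element reporter units and treated for 24 h, after which RNA was extracted and reporter transcripts measured by RT-PCR and capillary electrophoresis.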

The target of assay [20] is Bile acid receptor (Homo sapiens) (UniProt Q96RI1). The experiment in a line: ATG_IR1_CIS: Attagene CIS-FACTORIAL HepG2 Assay for human Nuclear Receptor Subfamily 1 Group H Member 4 (NR1H4), IR1 submotif (AID 2282946). The conditions noted are these: IR1 reporter transcription, actives raise or lower the signal. An outline of the steps:
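Cells (human HepG2) carry transiently transfected cis-promoter reporter transcription units. Compounds are incubated 24 h, total RNA is reverse-transcribed and amplified, and labelled fragments are resolved by capillary electrophoresis. Curves use DMSO as baseline.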

“And” between values parts separate entries of the source, which are not always exact repeats. Equal values may be shown once. A structure can be active in one record and inactive in another. The source made the active and inactive calls. The calls were made as follows: active = hit-call score of the fitted dose curve at least 0.9, where 1 is the maximum; inactive = score below 0.9.

Sequence of Bile acid receptor (Homo sapiens) (Q96RI1 whole entry, looked up, the tested form may be a part): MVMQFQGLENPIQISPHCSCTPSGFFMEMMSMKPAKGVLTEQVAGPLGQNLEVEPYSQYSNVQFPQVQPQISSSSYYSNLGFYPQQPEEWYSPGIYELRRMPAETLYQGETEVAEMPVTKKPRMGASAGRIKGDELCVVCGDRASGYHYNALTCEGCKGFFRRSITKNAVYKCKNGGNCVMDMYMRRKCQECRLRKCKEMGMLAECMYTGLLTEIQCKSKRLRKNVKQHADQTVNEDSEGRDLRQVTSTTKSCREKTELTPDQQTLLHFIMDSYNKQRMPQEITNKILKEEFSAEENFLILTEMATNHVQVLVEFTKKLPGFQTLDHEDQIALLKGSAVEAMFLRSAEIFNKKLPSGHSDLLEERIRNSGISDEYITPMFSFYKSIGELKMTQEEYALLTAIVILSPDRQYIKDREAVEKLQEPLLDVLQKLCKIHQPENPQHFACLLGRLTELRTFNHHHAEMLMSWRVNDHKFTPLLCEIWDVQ
Sequence of Hepatocyte nuclear factor 6 (Homo sapiens) (Q9UBC0 whole entry, looked up): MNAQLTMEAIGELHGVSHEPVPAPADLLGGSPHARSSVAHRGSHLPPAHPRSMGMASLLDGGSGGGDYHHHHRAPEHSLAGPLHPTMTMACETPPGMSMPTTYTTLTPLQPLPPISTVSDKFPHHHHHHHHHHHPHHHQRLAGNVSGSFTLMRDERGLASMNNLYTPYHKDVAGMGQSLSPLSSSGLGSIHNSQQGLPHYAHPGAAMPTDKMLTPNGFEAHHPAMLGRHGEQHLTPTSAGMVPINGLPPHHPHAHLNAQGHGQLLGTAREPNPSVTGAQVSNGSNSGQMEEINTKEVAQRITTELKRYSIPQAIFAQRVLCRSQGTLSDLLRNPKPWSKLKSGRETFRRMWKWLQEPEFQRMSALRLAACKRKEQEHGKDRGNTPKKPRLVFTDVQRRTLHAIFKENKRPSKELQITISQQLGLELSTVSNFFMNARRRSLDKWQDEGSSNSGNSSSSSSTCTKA
Sequence of Heat shock factor protein 1 (Homo sapiens) (Q00613 whole entry, looked up): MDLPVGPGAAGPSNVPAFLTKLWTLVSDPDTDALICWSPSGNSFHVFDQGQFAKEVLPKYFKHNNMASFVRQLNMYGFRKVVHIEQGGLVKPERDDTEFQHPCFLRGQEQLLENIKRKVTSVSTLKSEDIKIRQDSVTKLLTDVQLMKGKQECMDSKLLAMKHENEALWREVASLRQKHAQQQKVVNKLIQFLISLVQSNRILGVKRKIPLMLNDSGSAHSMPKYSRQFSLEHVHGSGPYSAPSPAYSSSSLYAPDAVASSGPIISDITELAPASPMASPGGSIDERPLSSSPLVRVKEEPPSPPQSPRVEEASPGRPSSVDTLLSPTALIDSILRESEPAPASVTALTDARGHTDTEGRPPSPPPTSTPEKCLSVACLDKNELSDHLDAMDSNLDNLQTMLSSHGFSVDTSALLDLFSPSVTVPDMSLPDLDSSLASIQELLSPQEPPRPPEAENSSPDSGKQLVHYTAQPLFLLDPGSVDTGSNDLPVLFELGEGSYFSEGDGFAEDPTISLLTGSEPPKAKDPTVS
Sequence of Hypoxia-inducible factor 1-alpha (Homo sapiens) (Q16665 whole entry, looked up): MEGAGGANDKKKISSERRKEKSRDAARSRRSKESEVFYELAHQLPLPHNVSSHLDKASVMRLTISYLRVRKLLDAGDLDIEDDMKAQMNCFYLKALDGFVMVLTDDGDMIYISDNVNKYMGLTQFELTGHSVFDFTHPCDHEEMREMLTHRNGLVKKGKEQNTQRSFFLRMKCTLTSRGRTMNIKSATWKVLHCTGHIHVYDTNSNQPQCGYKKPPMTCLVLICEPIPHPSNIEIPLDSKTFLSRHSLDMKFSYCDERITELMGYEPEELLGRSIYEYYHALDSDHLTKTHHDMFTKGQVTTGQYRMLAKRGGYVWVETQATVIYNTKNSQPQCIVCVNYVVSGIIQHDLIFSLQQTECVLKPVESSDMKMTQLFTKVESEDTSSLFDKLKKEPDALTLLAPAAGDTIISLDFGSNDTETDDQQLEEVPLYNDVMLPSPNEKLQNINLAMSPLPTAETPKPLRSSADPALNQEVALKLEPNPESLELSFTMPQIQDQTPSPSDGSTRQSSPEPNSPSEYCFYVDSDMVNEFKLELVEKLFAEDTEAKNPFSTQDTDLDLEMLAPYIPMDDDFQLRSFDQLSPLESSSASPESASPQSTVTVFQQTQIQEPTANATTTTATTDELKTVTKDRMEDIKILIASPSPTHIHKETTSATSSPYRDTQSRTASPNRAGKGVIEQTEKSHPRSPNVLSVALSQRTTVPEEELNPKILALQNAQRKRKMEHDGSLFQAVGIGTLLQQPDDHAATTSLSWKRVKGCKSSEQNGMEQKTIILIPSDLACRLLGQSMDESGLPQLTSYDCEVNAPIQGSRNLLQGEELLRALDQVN
Sequence of Hepatocyte nuclear factor 3-beta (Homo sapiens) (Q9Y261 whole entry, looked up): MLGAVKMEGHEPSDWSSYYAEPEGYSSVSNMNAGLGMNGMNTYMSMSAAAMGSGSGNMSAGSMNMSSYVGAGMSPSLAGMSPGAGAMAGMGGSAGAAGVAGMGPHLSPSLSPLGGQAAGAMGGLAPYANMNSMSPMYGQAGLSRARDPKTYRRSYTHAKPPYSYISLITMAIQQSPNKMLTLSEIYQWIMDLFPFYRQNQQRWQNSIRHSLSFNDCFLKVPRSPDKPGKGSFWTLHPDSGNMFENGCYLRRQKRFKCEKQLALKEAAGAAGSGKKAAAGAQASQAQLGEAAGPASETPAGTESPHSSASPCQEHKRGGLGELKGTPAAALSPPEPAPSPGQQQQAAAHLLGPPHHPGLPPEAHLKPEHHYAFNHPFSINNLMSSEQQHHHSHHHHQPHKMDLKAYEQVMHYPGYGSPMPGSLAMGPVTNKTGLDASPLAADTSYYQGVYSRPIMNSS

Consider `O=C(O)C(F)(F)C(F)(F)C(F)(F)C(F)(F)C(F)(F)F`, for which the result in assay [1], in assay [2], in assay [3], in assay [4], in [5] and in [6] was inactive. Further, the result in assay [7], in [8], in assay [9], in [10], in assay [11] and in assay [12] was inactive. The call in assay [13], in [14], in [15], in assay [16], in [17] and in [18] was inactive. Also, in [19], the result was inactive. Moreover, in assay [15], the AC50 is 5.86 µM (active).

Take `O=S(=O)(O)C(F)(F)C(F)(F)C(F)(F)C(F)(F)C(F)(F)C(F)(F)F`: the outcome in assay [1], in assay [2], in [3], in assay [4], in [5] and in assay [6] was inactive. For the same molecule, the result in assay [7], in assay [8], in assay [9], in assay [10], in [20] and in [11] was inactive. Further, the outcome in [12], in assay [13], in assay [15], in assay [16], in assay [17] and in [18] was inactive. In addition, in assay [19], the result was inactive. Also, the AC50 in assay [5] was 100 µM (active) and 150 µM (active).

In the case of `CO/C=C(/C(=O)OC)c1ccccc1COc1cccc(C(F)(F)F)n1`, the outcome in [1], in assay [2], in assay [4], in [5], in assay [6] and in [7] was inactive. Besides, the molecule was classed as inactive in assay [8], in assay [9], in assay [10], in [12], in assay [13] and in assay [14]. The outcome in assay [15], in assay [16], in assay [17] and in assay [19] was inactive. Also, the AC50 in assay [3] is 28.8 µM (active); in [20], 26.4 µM (active); in assay [18], 44.3 µM (active).

Take `N#Cc1ccc(N(CC(N)=O)CC(F)(F)F)cc1C(F)(F)F`: the result in [1], in assay [2], in [5], in [6], in assay [7] and in [8] was inactive. Moreover, the result in assay [9], in assay [10], in assay [20], in assay [12], in assay [13] and in [15] was inactive. Also, the call in [16], in assay [17] and in assay [18] was inactive. Besides, in [3], the AC50 was 25.3 µM (active).

On to `Cc1ccc(O)c(C)c1`, for which the result in assay [1], in assay [2], in assay [3], in assay [5], in assay [6] and in assay [7] was inactive. Also, the call in assay [8], in [9], in [10], in assay [11], in assay [12] and in assay [13] was inactive. Also, the outcome in [15], in assay [16], in assay [17] and in assay [18] was inactive.

With `Nn1cnnc1`, the result in assay [1], in assay [2], in [3], in assay [6], in [7] and in assay [8] was inactive. Further, the molecule was classed as inactive in assay [9], in [10], in assay [11], in assay [12], in assay [13] and in assay [14]. Further, the molecule was classed as inactive in assay [15], in assay [16], in assay [17], in [18] and in [19]. In [5], the concentration at half-maximal activity (AC50) is 39.5 µM (active).

What is called AC50 is the concentration giving half of the maximal activity seen.

For the origin of these results see PubChem BioAssay (EPA / NIEHS).
